Data on 19 molecules can be found in PubChem BioAssay (EPA / NIEHS).

Read-out in assay [1]: Matrix Metallopeptidase 1 (MMP1), MMP1 (gene 4312)
Put plainly: BSK_BE3C_MMP1: BioMAP Diversity Plus: BE3C Assay for Matrix Metallopeptidase 1 (MMP1) Biomarker Activity (AID 2283024). The following applies: primary human bronchial epithelial cells; actives raise or lower the signal. In a few lines:
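Primary human bronchial epithelial cells were dosed with test chemicals, and MMP1 levels were measured by ELISA 24 h later. Data were fitted bidirectionally against DMSO as the negative control and activity baseline.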

Assay [2] is described as follows: BSK_3C_Vis: BioMAP Diversity Plus: 3C Assay for Morphology Visualization (AID 2283025).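 Further: fitted both ways so gain or loss versus DMSO counts.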 The following applies: primary human endothelial cells (HUVEC). The method in brief: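 Human umbilical vein endothelial cells in the 3C system were imaged by light microscopy 24 h after chemical dosing to record cell morphology. Activity was fitted bidirectionally against DMSO as negative control and baseline; the endpoint serves as a background control.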

Read-out in assay [3]: Pselectin, SELP (gene 6403)
In words: BSK_4H_Pselectin: BioMAP Diversity Plus: 4H Assay for Pselectin Biomarker Activity (AID 2283026). The following applies: primary human endothelial cells (HUVEC); actives raise or lower the signal. In a few lines: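 Primary human umbilical vein endothelial cells were exposed to test chemical for 24 h, then cell-surface P-selectin was quantified by ELISA. Activity was fitted bidirectionally against DMSO as negative control and baseline.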

Assay [4] is described as follows: BSK_4H_SRB: Viability Assessment in the BioMAP Diversity Plus: 4H Assay (AID 2283027).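 Further: cells exposed to compound for 24 h before staining.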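 On AC50: curves fitted both ways versus DMSO so AC50 may be loss or gain.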 Conditions: primary human endothelial cells (HUVEC). In a few lines:
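Absorbance at 560 nm of SRB-stained total protein served as the viability read-out in confluent primary human umbilical vein endothelium 24 h after chemical treatment. Curves were fitted bidirectionally against DMSO as negative control.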

Assay [5] is described as follows: BSK_BE3C_SRB: Viability Assessment in the BioMAP Diversity Plus: BE3C Assay (AID 2283028).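 On AC50: fitted both ways so AC50 may mark signal gain or loss versus DMSO.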 The following applies: primary human bronchial epithelial cells. In a few lines: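 Human primary bronchial epithelial cells were exposed to test chemicals for 24 h. Total protein in parallel cultures was then measured by staining with 0.1% sulforhodamine B after 10% TCA fixation, with absorbance read at 560 nm. Activity was fitted bidirectionally against DMSO.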

Read-out in assay [6]: Thrombomodulin, THBD (gene 7056)
Put plainly: BSK_3C_Thrombomodulin: BioMAP Diversity Plus: 3C Assay for Thrombomodulin Biomarker Activity (AID 2283029). The following applies: primary human endothelial cells (HUVEC); actives raise or lower the signal. The method in brief: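 Primary human umbilical vein endothelial cells (3C system) were exposed to chemical for 24 h, then thrombomodulin levels were measured by ELISA. Activity was fitted bidirectionally against the DMSO negative control as baseline.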

Read-out in assay [7]: Urokinase-type plasminogen activator receptor (uPAR), PLAUR (gene 5329)
Put plainly: BSK_4H_uPAR: BioMAP Diversity Plus: 4H Assay for Urokinase-type plasminogen activator receptor (uPAR) Biomarker Activity (AID 2283030). The following applies: primary human endothelial cells (HUVEC); actives raise or lower the signal. In a few lines: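 Primary human umbilical vein endothelial cells were exposed to chemical for 24 h before cell-surface uPAR was quantified by ELISA. Activity was fitted bidirectionally against the DMSO negative control baseline.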

Read-out in assay [8]: Vascular endothelial growth factor receptor 2 (Homo sapiens) (UniProt P35968)
Put plainly: BSK_4H_VEGFRII: BioMAP Diversity Plus: 4H Assay for Vascular endothelial growth factor receptor 2 (VEGFR2) Biomarker Activity (AID 2283031).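 On AC50: cell-surface VEGFR2 protein level quantified by ELISA.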 Conditions: primary human endothelial cells (HUVEC); actives raise or lower the signal. The method in brief:
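Primary human umbilical vein endothelial cells in the BioMAP 4H system were dosed with test chemical, and 24 h later VEGFRII was measured by ELISA. Activity was fitted bidirectionally against DMSO as negative control and baseline.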

Read-out in assay [9]: Human Leukocyte Antigen - DR isotype (HLADR), HLA-DRA (gene 3122)
Put plainly: BSK_BE3C_HLADR: BioMAP Diversity Plus: BE3C Assay for Human Leukocyte Antigen - DR isotype (HLADR) Biomarker Activity (AID 2283032). Conditions: primary human bronchial epithelial cells; actives raise or lower the signal. In a few lines: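 Human primary bronchial epithelial cells in the BE3C system were exposed to chemicals for 24 h, after which HLA-DR levels were quantified by ELISA. Activity was fitted bidirectionally, gain or loss of signal, against DMSO as negative control and baseline.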

Assay [10] can be described thus: BSK_3C_SRB: Viability Assessment in the BioMAP Diversity Plus: 3C Assay (AID 2283023).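 Further: fitted both ways against DMSO so a hit may be signal rise or drop.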 Conditions: primary human endothelial cells (HUVEC). The method in brief:
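Primary human umbilical vein endothelial cells in the 3C system were read 24 h after compound dosing. Total protein was stained with 0.1% sulforhodamine B after 10% TCA fixation and read at 560 nm, with bidirectional fitting against DMSO as baseline.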

Activity calls are given as the source filed them. How the source made its calls: active means hit-call score of the fitted dose curve at least 0.9, where 1 is the maximum; inactive means score below 0.9.

Turning to `CCCCCCCCCCCO`, the result in assay [1], in assay [2], in assay [3], in assay [4], in [5] and in assay [6] was inactive. Besides, the outcome in assay [7], in assay [8] and in [9] was inactive.
`O=C(OCCCCCCOC(=O)c1ccccc1)c1ccccc1`: the result in [10], in [1], in assay [2], in assay [3], in assay [4] and in assay [5] was inactive. The outcome in [6], in [7], in assay [8] and in assay [9] was inactive.
In general, AC50 refers to the midpoint of the concentration-response curve, whichever way the signal moves. Take `Cc1cc2c(cc1C(F)(F)F)N(C(=O)Nc1ccc(Oc3cccnc3C)nc1)CC2`: the outcome in assay [10], in assay [1], in assay [7] and in [8] was inactive. The AC50 is 36.6 µM (active) in assay [2]; 8.67 µM (active) in [3]; 15.8 µM (active) in [5]; 5.4 µM (active) in assay [6]; 5.03 µM (active) in assay [9].
`COCC(C)OCC(C)OCC(C)O` (stereo not drawn): the result in assay [10], in assay [1], in [2], in assay [5], in assay [6] and in [7] was inactive. The outcome in [8] and in assay [9] was inactive.
As for `CC(C)(c1cc(Br)c(O)c(Br)c1)c1cc(Br)c(O)c(Br)c1`, the AC50 is 29.6 µM (active) in assay [10]; 9.3 µM (active) in assay [1]; 37.8 µM (active) in assay [2]; 28.7 µM (active) in [4]; 8.15 µM (active) in [6]; 28.9 µM (active) in [7]. Also, the AC50 in [9] was 7.25 µM (active). Also, the result in assay [8] was inactive.
With `OC12N=C(c3ccccc3)SC1Cc1cc(Cl)ccc12` (stereo not drawn), the results for the concentration at half-maximal activity (AC50) in [10] and in assay [1] were 28.1 µM (active) and 15.3 µM (active), respectively. For the same molecule, the outcome in assay [2], in assay [5], in assay [6], in assay [7], in [8] and in assay [9] was inactive.
Regarding `CCCCCCCCN(C)CCCCCCCC`, the outcome in [10], in assay [1], in [2], in assay [6], in assay [7] and in assay [8] was inactive. In addition, the result in [9] was inactive.
Regarding `COc1ccc2cc(S(=O)(=O)N[C@H](CC(=O)N[C@H](Cc3ccc(CN4[C@H](C)CCC[C@@H]4C)cc3)C(=O)N(C)C(C)C)c3ccc4c(c3)OCO4)ccc2c1`, the half-maximal activity concentration (AC50) in assay [10] is 20.8 µM (active); in assay [2] it was 5.55 µM (active); in [3], 10.8 µM (active); in assay [7] it was 19.1 µM (active); in assay [9], 32.8 µM (active). Further, the outcome in [1], in assay [5], in assay [6] and in assay [8] was inactive.
Regarding `CCCCCCCCCCCCO`, the AC50 was 31.2 µM (active) in [10]; 38.4 µM (active) in assay [2]; 31.1 µM (active) in assay [4]; 31.9 µM (active) in [5]; 30.9 µM (active) in assay [7]; 34 µM (active) in [8]. The result in assay [1], in [6] and in assay [9] was inactive.
`Cc1ncc(CO)c(CO)c1O`: the result in assay [10], in assay [1], in assay [2], in assay [4], in [6] and in assay [7] was inactive. The outcome in [8] and in assay [9] was inactive.
As to `Cc1ccc2oc(CN(Cc3ccccc3)C(=O)Nc3c(F)cc(F)cc3F)c(-c3ccc(Cl)cc3)c2c1`, the result in assay [10], in [1], in assay [2], in assay [6], in assay [7] and in [8] was inactive. Further, in assay [9], the result was inactive.
For `Oc1ccccc1`, the outcome in [10], in assay [1], in [2], in assay [3], in [4] and in [6] was inactive. For the same molecule, the outcome in assay [7], in assay [8] and in assay [9] was inactive.
Consider `O=C(O)c1ccccc1-n1cc(C(=O)O)c(=O)c2cc(Nc3c(F)cc(F)cc3Cl)c(Cl)cc21`, for which the result in [10], in assay [1], in assay [2], in [4], in assay [6] and in [7] was inactive. In addition, the result in [8] and in assay [9] was inactive.
For `O=C1CCC(C2CCCCC2)CC1`, the outcome in assay [10], in assay [2], in [4], in assay [6], in assay [7] and in assay [8] was inactive. In addition, the AC50 in assay [1] was 12.6 µM (active); in assay [9], 25.9 µM (active).
For the molecule `COc1cccc([C@H](O)C2CCN(CCc3ccc(F)cc3)CC2)c1OC`, the result in [10], in [1], in [2], in assay [4], in assay [6] and in assay [8] was inactive. Moreover, in [9], the outcome was inactive. For the same molecule, the AC50 in [7] was 0.228 µM (active).
For `c1ccc(C[n+]2cccc3ccccc32)cc1`, the result in [10], in assay [1], in assay [2], in assay [3], in assay [5] and in assay [6] was inactive. The outcome in assay [7], in assay [8] and in assay [9] was inactive.
For `CCCCOC(=O)c1ccc(O)cc1`, the outcome in assay [10], in assay [1], in assay [2], in assay [3], in assay [4] and in assay [6] was inactive. The outcome in [7], in [8] and in assay [9] was inactive.
For `CCCOC(=O)c1cc(O)c(O)c(O)c1`, the result in assay [10], in assay [1], in assay [2], in assay [3], in [4] and in assay [5] was inactive. Also, the result in assay [6], in assay [7], in assay [8] and in assay [9] was inactive.
Regarding `O=C(Nc1ccc(Cl)cc1)Nc1ccc(Cl)c(Cl)c1`, the AC50 in assay [10] was 2.66 µM (active); in assay [3] it was 2.6 µM (active); in assay [4], 2.02 µM (active); in assay [7] it was 1.92 µM (active); in [8], 2.19 µM (active); in assay [9], 1.39 µM (active). In addition, the result in assay [1], in [2], in assay [5] and in assay [6] was inactive.
